Screens: PubChem, National Center for Advancing Translational Sciences (NCATS)
An excerpt weighted towards active compounds, which were near 2.4% of everything screened.
D2 ag-1: agonists of human D2 dopamine receptor. P14416. HEK293 T-REx D2 cells, calcium flux agonist mode. activation, % at 2 µM. actives 0.53% (n = 340,000). AID 485358;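 active = activation over 3 SD above normal in the single-dose calcium agonist read, cut at about 30% in these data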
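In this primary screen, compounds producing a positive calcium signal within 180 s of addition to tetracycline-induced, force-coupled HEK293 Trex D2 cells are flagged; cells are dye-loaded with a no-wash calcium kit beforehand.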
D2 PAM-1: D2 dopamine receptor (human) potentiation; HEK293 T-REx D2, calcium flux, EC20 dopamine potentiation; potentiation, % at 10 µM; actives 0.34% (n = 340,000);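 active = potentiation over 3 SD above the plate norm, cut at about 30% in these data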
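Potentiation of an EC20 dopamine calcium response measured kinetically over 180 s, after a preceding 180 s compound-only read flagging agonists. Cells: inducible Hek293 Trex D2 line, 4000/well, cultured overnight at 30 C before dye loading.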
D2 ag-2: human D2 receptor agonism in beta-arrestin assay | P14416 | DiscoveRx PathHunter D2 beta-arrestin, luminescence, 90 min; 100% = 57 uM dopamine signal | activation, % (no concentration beside the values) | actives 0.084% (n = 360,000) | AID 624465; in the data active = activation above about 40%; inconclusive = between about 15% and that limit
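Agonist mode: compounds alone added to overnight-plated D2 PathHunter cells for 90 min at 37 C, with 57 uM final dopamine (EC100) defining full response. Beta-arrestin recruitment detected by chemiluminescent reagent, read after 1 h at ambient temperature.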
D2 antagonist: antagonists of human D2 dopamine receptor; actives 2% (n = 340,000); AID 485344; P14416; inhibition, % at 10 µM; HEK293 TREx D2 cells, calcium flux, dopamine EC80; in the data active = inhibition above about 30%; inactive = below that, where a call was filed
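Calcium mobilization kinetics were recorded at 1 s intervals in tetracycline-induced HEK293 T-REx D2 cells, first for 180 s after compound addition and then 180 s after EC80 dopamine.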
D2 PAM-2: potentiates the human D2 dopamine receptor allosterically; DiscoveRx D2 beta-arrestin cells, luminescence, 90 min; 100% = 57 uM dopamine signal; potentiation, % (no concentration beside the values); actives 0.23% (n = 360,000); in the data active = potentiation above about 50%; inconclusive = mostly about 30% to 49%
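PathHunter D2 cells, attached overnight at 37 deg C, received compound in DMSO plus dopamine at EC20 (50 nM final) for 90 min at 37 deg C. Beta-arrestin recruitment was read as luminescence after 1 h with detection reagent at ambient temperature.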
D3 ag: confirmation of human D3 dopamine receptor agonists, beta-arrestin; shares compounds with D2 ag-1; DiscoveRx D3 beta-arrestin cells, luminescence, 90 min; Potency, µM (top dose mostly 76.9 µM), most hits filed as activators; actives 4% (n = 2,300); AID 720506; also: nearly all actives have a fitted effect of over 70% in size
Target sequence (P35462 whole entry, looked up): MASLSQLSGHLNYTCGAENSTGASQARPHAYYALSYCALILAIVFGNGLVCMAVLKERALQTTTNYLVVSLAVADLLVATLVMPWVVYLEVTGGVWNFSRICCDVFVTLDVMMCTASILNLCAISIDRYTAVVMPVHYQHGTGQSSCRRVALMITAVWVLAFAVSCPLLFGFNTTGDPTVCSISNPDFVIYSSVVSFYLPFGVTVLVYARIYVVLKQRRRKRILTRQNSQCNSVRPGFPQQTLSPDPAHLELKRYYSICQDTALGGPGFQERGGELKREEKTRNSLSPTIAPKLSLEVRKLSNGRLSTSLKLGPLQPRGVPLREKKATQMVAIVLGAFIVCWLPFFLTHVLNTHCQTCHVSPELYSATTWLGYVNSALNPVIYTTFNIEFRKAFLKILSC
D2 ag-3: counter-screen for D3 agonists: human D2 dopamine receptor agonism; shares compounds with D2 ag-1; DiscoveRx PathHunter D2 beta-arrestin, luminescence, 90 min; response scale: percent relative to full dopamine signal; Potency, µM (series often up to 76.9 µM), most hits filed as activators; actives 5.9% (n = 2,300); AID 720507; also: nearly all actives have a fitted effect of over 70% in size
Of the large screens only hits and unclear results are named; the others gave an inactive call (follow-up assays come after a bar, where shown). Unless noted, calls follow the shape of the dose curve; as a rule, active = well fitted activation curve with a large enough effect; inconclusive = small, poorly fitted or top-dose-only effect; inactive = flat fitted curve, though single readings scatter.

O=[N+]([O-])c1ccc(CN2CCN(c3ccccc3)CC2)o1	none | D3 ag inactive | D2 ag-3 inactive
COc1ccc(C(=O)c2sc3nc(C)cc(-c4cccs4)c3c2N)cc1	none
COc1ccc(CNC(=O)c2cc3cccc4c3n2CC(C)S4)cc1 (centres undefined)	none (no result: D2 ag-2, D2 antagonist, D2 PAM-2)
CCc1nc(N2CCOCC2)c(C#N)c2c1COC(C)(C)C2	none
CCOc1ccc(N2C(=O)CN=C2Nc2ccccc2Cl)cc1	none
COc1ccc(/C=N/Nc2nnc(C)n2N)cc1OC(C)=O	none | D3 ag inconclusive | D2 ag-3 inactive
COc1ccc(CN([C@H](C)CO)S(=O)(=O)N(Cc2ccccc2)[C@H](CO)C(C)C)cc1	none | D3 ag inactive | D2 ag-3 inactive
O=C(OCn1nnc2ccccc2c1=O)c1ccco1	none
CCOc1ccc(NC(=O)CCCN2C(=O)C(c3ccccc3)Oc3cccnc32)cc1 (centres undefined)	none
CCOc1ccc(CCNC(=O)c2sc3nc4n(c(=O)c3c2C)CCCC4)cc1OCC	none (no result: D2 ag-2, D2 antagonist, D2 PAM-2)
Cc1ccc(NC(=O)CC(NC(=O)c2ccccc2Cl)c2ccccc2)nc1 (centres undefined)	none | D3 ag inactive | D2 ag-3 inactive
COc1ccc(/C=c2\s/c(=C/C(=O)c3ccc(C)cc3)[nH]c2=O)cc1OC	none | D3 ag inactive | D2 ag-3 inactive
COc1cc(C(CC(=O)Nc2ccc(Br)cn2)N2Cc3ccccc3C2=O)cc(OC)c1OC (centres undefined)	none (no result: D2 ag-2, D2 antagonist, D2 PAM-2)
Nc1nc(CN2CCN(c3ccccn3)CC2)nc(Nc2ccc(F)cc2)n1	D2 ag-1 73.7, D2 ag-2 inconclusive, D2 antagonist 73.2 | D3 ag inactive | D2 ag-3 inconclusive
Cc1cccc(OCC(O)CN2CCN(c3ccccn3)CC2)c1C (centres undefined)	D2 ag-1 72.1, D2 ag-2 inconclusive, D2 antagonist 78.2 | D3 ag inactive | D2 ag-3 inconclusive
CC(C)C(=O)N1c2nc(C(C)C)nn2C2(CCCCC2)[C@@H]2CCCC[C@@H]21	none (no result: D2 ag-1, D2 ag-2, D2 antagonist, D2 PAM-2)
CCSc1nc2c(c(=O)[nH]1)C(C(C)C)C(C#N)=C(N)O2 (centres undefined)	D2 ag-1 45 | D3 ag inactive | D2 ag-3 inactive
CCOc1ccc(CNC(=O)C2Cc3ccccc3N2C(=O)CC)cc1 (centres undefined)	none (no result: D2 PAM-1, D2 ag-2, D2 antagonist, D2 PAM-2)
Nc1c(Cl)c(Cl)nc(C(=O)OCC(=O)NC2CCCCC2)c1Cl	D2 ag-1 64, D2 ag-2 53, D2 antagonist 57, D2 PAM-2 inconclusive | D3 ag inactive | D2 ag-3 inconclusive
COCCN1CSC(=S)N(Cc2ccco2)C1	none
COc1cc(OC)cc(C(=O)N2CCC(N3CCN(c4ccccc4)CC3)CC2)c1	D2 ag-1 43, D2 antagonist 37 | D3 ag inactive | D2 ag-3 inactive
COc1cc2c(cc1OC)C(COc1ccccc1OC)N(C(=O)COc1ccc(Cl)cc1)CC2 (centres undefined)	none (no result: D2 ag-1, D2 ag-2, D2 antagonist, D2 PAM-2)
CSCCC(NS(=O)(=O)c1ccc(Cl)c(Cl)c1)C(=O)O (centres undefined)	none
CC(=O)c1ccc(S(=O)(=O)NC2CC(=O)N(c3cccc(F)c3)C2)cc1 (centres undefined)	none
COc1ccc(C(=O)N2CCC(N3CCN(c4ccccc4)CC3)CC2)cc1	D2 ag-1 71, D2 antagonist 57 | D3 ag inconclusive | D2 ag-3 inconclusive
O=C(c1ccco1)N1CCN(Cc2ccc(Br)cc2)CC1	D2 ag-1 79, D2 ag-2 58, D2 antagonist 80, D2 PAM-2 inconclusive | D3 ag inconclusive | D2 ag-3 16µM
O=C(c1ccco1)N1CCN(Cc2cccc3ccccc23)CC1	D2 ag-1 58, D2 antagonist 76 | D3 ag inconclusive | D2 ag-3 inconclusive
Cn1c(=O)oc2cc(S(=O)(=O)NCCN3CCN(c4ccccc4F)CC3)ccc21	D2 ag-1 54.9, D2 antagonist 76.5 | D3 ag inactive | D2 ag-3 inactive
CC(C)N1CCc2c(sc(NC(=O)c3ccc(S(=O)(=O)N(C)C4CCCCC4)cc3)c2C(N)=O)C1	none (no result: D2 ag-2, D2 antagonist, D2 PAM-2)
Cc1ccc(S(=O)(=O)N2CCN(C(=O)COC(=O)/C=C/c3ccccc3)CC2)c(C)c1	none | D3 ag inactive | D2 ag-3 inactive
COc1ccc(S(=O)(=O)NCCc2nnc3ccc(SCC(=O)Nc4ccc(C(F)(F)F)cc4)nn23)cc1	none (no result: D2 ag-2, D2 antagonist, D2 PAM-2)
O=C(N1CCN(c2ccccc2)CC1)C(F)(F)C(F)(F)F	none | D3 ag inactive | D2 ag-3 inactive
COc1ccc(NC(=O)CCCc2ccccc2)c(OC)c1	none
Cc1cccc(NC(=O)COc2ccccc2C(=O)NC(C)c2ccccc2)c1 (centres undefined)	D2 ag-1 48.8 | D3 ag inconclusive | D2 ag-3 inactive
Cc1ccc2cccc(NC(=O)C(C)(C)Oc3ccc(Br)cc3)c2n1	none (no result: D2 ag-2, D2 antagonist, D2 PAM-2)
CCN1CCN(c2ncnc3scc(-c4ccc(C)cc4)c23)CC1	D2 ag-1 70, D2 ag-2 110, D2 antagonist 68, D2 PAM-2 inconclusive | D3 ag inactive | D2 ag-3 2.8µM
O=C(NCC1CCCO1)C(=O)NCC(c1ccco1)N1CCN(c2ccccc2F)CC1 (centres undefined)	D2 ag-1 58.1, D2 antagonist 48.2 | D3 ag 31.6µM | D2 ag-3 inconclusive
Cc1nc(-c2nc(-c3c(C(=O)NNC(=O)Nc4cccc(Cl)c4)noc3C)cs2)cs1	D2 ag-1 40.0, D2 antagonist 49.3 | D3 ag inactive | D2 ag-3 inactive
COc1ccc(C(=O)N=C2SC3CS(=O)(=O)CC3N2Cc2ccccc2)cc1OC (centres undefined)	none | D3 ag inconclusive | D2 ag-3 inactive
CC1(C(=O)Nc2cccc(OC(F)(F)F)c2)Cc2c(-c3cccc(C(N)=O)c3)ccnc2O1 (centres undefined)	none (no result: D2 ag-1, D2 PAM-1, D2 antagonist)
OC(COc1c(F)cc(Br)cc1F)CN1CCN(c2ccc(F)cc2)CC1 (centres undefined)	D2 ag-1 59, D2 antagonist 71 | D3 ag inconclusive | D2 ag-3 inconclusive
CCc1ccc(N=C2NC(=O)/C(=C/c3cc(OC)c(OC)c(OC)c3)S2)cc1	none
COc1ccc(NC(=O)CCCc2nc(-c3ccco3)no2)c(OC)c1	none (no result: D2 PAM-1, D2 ag-2, D2 antagonist, D2 PAM-2)
O=C1C=C(c2ccccc2)C[C@@H](c2ccc(Cl)cc2)C1	none | D3 ag inactive | D2 ag-3 inactive
O=C(NCc1ccco1)C1CCN(C(=O)N2CCOc3ccccc32)CC1	none (no result: D2 ag-2, D2 antagonist, D2 PAM-2)
CCC(NC(C)C)C(O)c1ccc(O)c(O)c1 (centres undefined)	none | D3 ag inconclusive | D2 ag-3 inactive
CCc1ccc(NC(=O)NNC(=O)CCc2ccccc2)cc1	none
COc1cccc(-n2c(SCC(=O)N3CCc4ccccc43)nc3c([nH]c4ccccc43)c2=O)c1	none (no result: D2 ag-2, D2 antagonist, D2 PAM-2)
